# Data as given in PubChem BioAssay AID2094 (Broad Institute, 2009).
# The whole screen tested about 300,000 compounds, of which about 1,200 (0.4%) were called active. Shown is part of a subset that was picked to be rich in actives. Unmarked numbers belong to inactive results. Cut-off read from the data, not from the text of the source: active = activity change below about -75% (passing the limit was not always enough); inconclusive = no clear call, values can overlap the other calls.
# Assay: Vibrio harveyi AI-2 quorum sensing modulators, primary screen, JMH597 strain, luminescence/OD600 ratio (AID 2094);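 note: luminescence divided by OD600 gain over 9 h not by final OD600 alone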
# Settings: Vibrio harveyi JMH597 AI-2 luminescence/OD600 ratio, 9 h; at 7.5 µM; hits give low values; 0 = neutral-control median; strain lacks LuxN and CqsS sensors
row,Structure (SMILES),activity change
1,Cc1ccc(NS(=O)(=O)c2cc3c(cc2C)NC(=O)CO3)cc1,20.3%
2,CCC(NC(=O)c1cc(COc2ccc(F)c(F)c2)on1)c1ccncc1 (configuration not stated),14%
3,N/C(=N\OC(=O)CCc1ccccc1)c1cccnc1,-85.7% (active)
4,COc1ccc(/C(N)=N/OC(=O)Cc2ccccc2)cc1,-87.5% (active)
5,CC(Oc1ccc(-c2ccccc2)c(F)c1)c1ccn(S(=O)(=O)c2cccc3ccccc23)n1 (configuration not stated),27.1%
6,CCNC(=O)N1CCCC(C(=O)c2ccc(-c3ccccc3)cc2)C1 (configuration not stated),-9.07%
7,CCC(C)N(C(=O)COC(=O)C1C(C(=O)OC)=C(C)NC(C)=C1C(=O)OC)C1CCS(=O)(=O)C1 (configuration not stated),18.1%
8,CN(C)S(=O)(=O)c1ccc(NC(=O)N2CCOCC2)cc1,11.7%
9,O=C(/C=C/c1ccc([N+](=O)[O-])o1)NNC(=O)c1ccc(F)cc1,-90.7% (active)
10,O=C(O)c1c(NC(=O)N2CCCC2)sc2c1CCCC2,6.56%
11,COC(=O)/C=C\C(=O)Nc1cccc([N+](=O)[O-])c1,-88.2% (active)
12,O=C(c1cc(-c2ccc(O)cc2)on1)N1CCOCC1,2.48%
13,Cc1ccc(C2CC2C(=O)NN)cc1 (configuration not stated),19.8%
14,CC1(C)C/C(=N/Nc2ccc([N+](=O)[O-])cc2[N+](=O)[O-])C(C)(C)O1,18.5%
15,O=C1C2CCCN2C(=O)N1CCCCN1CCN(c2cccc(C(F)(F)F)c2)CC1 (configuration not stated),12.2%
16,Cc1ccc(C(=O)O)cc1N1C(=O)CCCC1=O,28.2%
17,Cc1cccnc1CC(C)NC(=O)c1cc(COc2cncc(Cl)c2)on1 (configuration not stated),10.5%
18,CCCCCCC(O)(CCN1CCCCC1)c1ccccc1 (configuration not stated),20%
19,CC(OC(=O)CNS(=O)(=O)/C=C/c1ccccc1)C(=O)Nc1ccc(S(=O)(=O)N2CCCC2)cc1 (configuration not stated),11.2%
20,CCCCCc1ccc(-c2ccc(C(=O)O)cc2)nc1,-76% (active)
21,O=C(COc1ccc([N+](=O)[O-])cc1)Nc1ccc(N2CCCC2)cc1,44.5%
22,CC(=O)c1ccc2c(c1)OCCOCCOc1ccc(C(C)=O)cc1OCCOCCO2,17.9%
23,Cc1ccc(NC(=O)C2CCN(S(=O)(=O)c3ccc4c(c3)NC(=O)CO4)CC2)cc1C,-2.55%
24,O=C(NCc1cccc(CNC(=O)Nc2cccc(O)c2)c1)Nc1cccc(O)c1,3.61%
25,COc1cccc(NC(=O)NCCN2CCCCC2)c1,8.92%
26,Cc1nnc(NC(=O)/C=C/c2ccco2)s1,12.9%
27,Nc1c(C(=O)Nc2ccc3c(c2)OCCO3)nnn1Cc1ccccc1,9.93%
